Source: PubChem
This is a sample that favours compounds with a hit; in the whole collection about 2.5% have one here.
Pol eta inh-1: blocks human DNA polymerase eta activity | 390,000 tested, 1.2% active | Potency, µM (titrated, usually from 114 µM), without a hit: at the highest dose activity change, negative = inhibition, hits mostly inhibitors | Q9Y253 | recombinant Pol eta, fluorescent DNA replication assay | AID 588591; note: potency is the fitted concentration of half-maximal effect; % is set by controls: 0 for no effect and ±100 for the full control effect
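Pol eta at 10 nM preincubated with compounds 15 min at room temperature; reaction started with fluorescent substrate (50 nM final) and read kinetically at 0 and 10 min.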
POLB inh: blocks human DNA polymerase beta activity; Pol beta primer extension/strand displacement, fluorescence kinetic; Potency, µM (doses to about 114 µM), for the others: at the top dose activity change, negative = inhibition, most hits filed as inhibitors; 340,000 tested, 1.3% active; P06746; note: potency is the fitted concentration of half-maximal effect; % is set by controls: 0 for no effect and ±100 for the full control effect
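Pol beta (10 nM) and compounds were preincubated 15 min at room temperature, then 50 nM substrate (final) started primer extension/strand displacement. Reads were taken at 0 and 10 min; concentration-response data were fitted to a four-parameter Hill equation.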
L3MBTL1 block: blocks human L3MBTL1 | AlphaScreen L3MBTL1–H3K9me1 peptide binding | Potency, µM (highest dose often 57.1 µM), without a hit: top-dose activity, negative = inhibition, actives largely listed as inhibitors | 230,000 tested, 0.66% active; note: potency is the fitted concentration of half-maximal effect; % is set by controls: 0 for no effect and ±100 for the full control effect; nearly all actives have a fitted effect of over 60% in size
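AlphaScreen proximity signal between nickel-chelate acceptor and streptavidin donor beads (final 10 ug/mL) reports binding of 50 nM L3MBTL1 to 75 nM biotin-H3 K9me1 peptide; complex incubated with compounds 30 min at room temperature; cefsulodin titration as control.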
Pol iota inh: blocks human DNA polymerase iota activity | Potency, µM (highest dose often 115 µM), for inactives: top-dose activity, negative = inhibition, actives largely listed as inhibitors | 390,000 tested, 1% active | Q9UNA4 | Pol iota fluorescent replication assay, 10 min | AID 588590; note: potency is the fitted concentration of half-maximal effect
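Pol iota at 10 nM preincubated 15 min with compounds at room temperature; reaction started with fluorescent substrate, 50 nM final. Fluorescence read kinetically at 0 and 10 min; buffer-only wells as negative control.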
Pol kappa inh-1: blocks human DNA polymerase kappa activity; Potency, µM (series often up to 107 µM), inactives show at the top dose activity, negative = inhibition, usual class: inhibitors; 400,000 tested, 0.53% active; Q9UBT6; purified Pol kappa, fluorescent DNA synthesis assay, 10 min; note: potency is the fitted concentration of half-maximal effect; % is set by controls: 0 for no effect and ±100 for the full control effect
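50 nM final substrate added after 15 min RT preincubation of 10 nM Pol kappa with compound; fluorescence read at 0 and 10 min.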
WRN inhibitor: blocks human WRN helicase; Potency, µM (doses to about 114 µM), for the others: at the highest dose activity change, negative = inhibition, actives largely listed as inhibitors; WRN helicase unwinding, fluorescent forked duplex, kinetic; AID 651768; 360,000 tested, 0.46% active; Q14191; note: potency is the fitted concentration of half-maximal effect; % is set by controls: 0 for no effect and ±100 for the full control effect; nearly all actives have a fitted effect of over 55% in size
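WRN at 20 nM final preincubated with compound 15 min at room temperature; reaction started with 100 nM fluorophore/quencher forked duplex oligonucleotide and 2 mM ATP final. Unwinding followed kinetically by red fluorescence (ex 525, em 598 nm).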
GALK confirm: confirmation of human galactokinase (GALK) inhibitors; AID 2015; purified GALK, Kinase-Glo ATP depletion luminescence; shares compounds with Pol eta inh-1; 150 tested, 70% active; Potency, µM (series often up to 115 µM), without a hit: top-dose activity, negative = inhibition, hits mostly inhibitors
Redox cycling: redox cycling activity in phenol red-HRP assay; Potency, µM (series often up to 115 µM), without a hit: top-dose activity change, negative = H2O2 signal, hits mostly inhibitors; shares compounds with Pol eta inh-1; AID 2035; 150 tested, 40% active; Phenol red-HRP H2O2 redox cycling, absorbance 600 nm
HEK293 tox: counter-screen for GALK inhibitors: HEK293 cell cytotoxicity | shares compounds with Pol eta inh-1 | HEK-293 viability, ATP luminescence (CellTiter-Glo), 24/48 h | Potency, µM (doses to about 46.1 µM), inactives show top-dose activity change, negative = cytotoxicity, most hits filed as inhibitors | 170 tested, 10% active; note: potency is the fitted concentration of half-maximal effect; % is set by controls: 0 for no effect and ±100 for the full control effect
Pol kappa inh-2: Pol kappa (human) inhibition, cherry-pick confirmation; 920 tested, 76% active; shares compounds with Pol eta inh-1; AID 720501; purified Pol-kappa, fluorescent strand-displacement substrate; Potency, µM, most hits filed as inhibitors; note: potency is the fitted concentration of half-maximal effect
Pol eta inh-2: Pol eta (human) inhibition, cherry-pick confirmation. AID 720502. Pol eta primer extension, TAMRA/BHQ fluorescence, 10 min. shares compounds with Pol eta inh-1. Potency, µM, actives largely listed as inhibitors. 2,600 tested, 64% active; note: potency is the fitted concentration of half-maximal effect
* marks the source's active call; other numbers are inactive results; ? = inconclusive; / = not tested or not shown; [ ] = dose if it differs, or a comment. Calls come from the whole dose curve; as a rule, active = well fitted curve in the direction sought with a large enough effect; inconclusive = small, poorly fitted or top-dose-only effect, or another doubt; inactive = no such curve, though single readings can be large; an effect the other way counts as inactive or inconclusive.

SMILES	Pol eta inh-1	POLB inh	L3MBTL1 block	Pol iota inh	Pol kappa inh-1	WRN inhibitor	Pol eta inh-2	others
CC(=O)c1ccc(N2CCN(C(=O)C3CCN(C(=O)Nc4ccccc4)CC3)CC2)cc1	-1%	/	2%	7%	-7%	2%	/
Cc1ccc(CSc2nnc3[nH]c(=O)cc(-c4ccccc4)n23)cc1	?	-17%	/	2%	-8%[60.1 µM]	/	/
Cc1cccc(OCC(=O)Nc2nnc(S(=O)(=O)N3CCc4ccccc43)s2)c1	89µM*	18%	/	?	?	/	?
Nc1c(-c2ccccc2)c(CN2CCOCC2)nn1-c1ccc(C(=O)O)cc1	-20%	?	6%	0%	1%	3%	/
CCc1ccc(N2CC(C(=O)OCc3nc4ccsc4c(=O)[nH]3)CC2=O)cc1 (stereo not given)	40µM*	/	?	?	79µM*	-15%[11.6 µM]	67*
COc1ccc(C(C(=O)NC2CCCC2)N(C(=O)c2snc(C(N)=O)c2N)c2cccc(O)c2)cc1 (stereo not given)	22µM*	40µM*	/	?	79µM*	-10%[11.6 µM]	76*	Pol kappa inh-2=?
CC(C)N(C(=O)CSc1nnc(NC(=O)Cc2cccs2)s1)C(C)C	-6%	-2%	?	13%	-3%	0%	/
NC(=O)CC(NC(=O)c1ccccc1)c1ccc(NCc2ccccc2)c([N+](=O)[O-])c1 (stereo not given)	-7%	9%	/	10%	2%	6%	/
CSc1nc(Nc2cccc(C)c2)c(C#N)c(-c2ccccc2)n1	-18%	2%	/	13%	8%	/	/
Cc1c(Cl)c(C(F)F)nn1CC(=O)NC1C(=O)N2C(C(=O)O)=C(CSc3nnnn3C)CSC12 (stereo not given)	20µM*	22µM*	/	?	?	-12%[11.6 µM]	76*
CC(=O)Nc1ccc(N2C(=O)c3cccc4c(O)ccc(c34)C2=O)cc1	32µM*	?	/	?	?	50µM*	?	Pol kappa inh-2=30*
Cc1c(C(=O)Nc2ccc(S(=O)(=O)Nc3ncccn3)cc2)oc2ccccc12	28µM*	/	-1%	?	?	-9%	43*
Cc1csc(NC(=O)CSc2nsc(SCC(=O)Nc3nc(C)cs3)c2C#N)n1	-4%	27%	-21%	-1%	-19%	-10%	/
Cc1[nH]n(-c2ncc(-c3ccccc3)s2)c(=O)c1C(c1ccc(Cl)cc1)C(C#N)C#N (stereo not given)	28µM*	32µM*	-17%	?	?	?	?
CCOC(=O)c1c2c(n(Cc3ccccc3)c1C)C(=O)C(=O)c1ccccc1-2	8.9µM*	/	/	40µM*	-24%	-10%	85*
COc1ccccc1NC(=S)NC(=O)/C=C/c1ccco1	20µM*	45µM*	-20%	?	?	?	?
CCC(C)NC(=O)Nc1ccc(Br)cc1 (stereo not given)	-20%	-1%	7%	14%	1%	-7%	/
FC(F)(F)c1cccc(N2CCCCC2)c1	/	/	/	/	/	7%	/
CCCN(CC1CCCO1)C(=O)CCc1nnc(-c2cc(C)on2)o1 (stereo not given)	-1%	15%	9%	45%	1%	6%	/
CC/C(=N\NC(=O)CSCc1ccc(Cl)cc1)c1ccc2c(c1)OCCO2	-17%	1%	-2%	21%	-16%	7%	/
COc1cc(N(C(C)=O)c2ccc(O)c(C(=O)O)c2)c2ncccc2c1	50µM*	/	/	/	/	-7%[11.6 µM]	85*
N#CCSc1nnc(SCC#N)s1	20µM*	?	/	?	?	?	76*
Cc1csc(N=Cc2ccc([N+](=O)[O-])o2)n1	18µM*	/	/	/	/	?	?
O=C1NN(c2cccc(Br)c2)C(=O)/C1=C\c1ccc(O)cc1	?	?	/	?	-3%	?	/
Cc1cc(SCC(=O)N/N=C/c2ccc(O)c(O)c2)nc2ccccc12	20µM*	8.9µM*	?	50µM*	?	79µM*	38*
SMILES	Pol eta inh-1	POLB inh	L3MBTL1 block	Pol iota inh	Pol kappa inh-1	WRN inhibitor	Pol eta inh-2	others
O=C1CCCCCC1C1(O)C(=O)Nc2ccccc21 (stereo not given)	?	-1%	-3%	22%	-3%	-18%	/
Cc1ccc(S(=O)(=O)CCC(=O)OCC(=O)Nc2sccc2C#N)cc1	28µM*	/	/	/	/	-2%	?
CCC(C(=O)O)c1ccccc1 (stereo not given)	/	/	/	/	-6%[60.1 µM]	/	/
O=C(NCC1(c2ccccc2)CCOCC1)c1cccs1	4%	0%	3%	118%	-10%	2%	/
O=C(COC(=O)CCC(=O)c1ccc(Cl)cc1)NCc1ccco1	25µM*	35µM*	-90%	45µM*	?	?	76*
Cc1cc(C(=O)Nc2sccc2C#N)c2ccccc2n1	45µM*	2%	/	?	-38%	-1%[11.6 µM]	?
CC1(C)OC(=O)C(=Cc2ccc(-c3ccc(Cl)c(C(=O)O)c3)o2)C(=O)O1	10µM*	?	6.3µM*	?	40µM*	45µM*	27*
COP(=O)(OC)c1ccc(NCc2cc(O)ccc2O)cc1	10µM*	/	/	10µM*	?	56µM*	48*
CCOC(=O)c1c(C)[nH]c(N=Nc2cc(C(=O)O)cc(C(=O)O)c2)c1C	18µM*	-1%	/	?	?	?	9.5*
Cc1cc(C)nc(NC(=S)NC(=O)c2ccccc2F)n1	-12%	/	/	70%	-15%	2%	/
